The results in this text go back to PubChem BioAssay (NCATS).

Results filed as inconclusive are left out. Calls of active or inactive are those of the source. Calls follow the shape of the dose curve; as a rule, active = well fitted cell-killing curve with a large enough effect; inconclusive = small, poorly fitted or top-dose-only effect, or effect the other way; inactive = no such curve, though single readings can be large or run the other way.
Potency is read from the fitted curve at half-maximal effect.

A short description of the experiment: Quantitative High-Throughput drug screen in 47 multiple myeloma cell lines against the NCATS MIPE library collection: KMS12BM_JCRB cell viability assay (AID 1918971). Also: nearly all actives have a fitted effect of over 35% in size. The note with it: KMS12BM myeloma viability, CellTiter-Glo ATP, 48 h; series mostly up to 45.8 µM. Summed up:
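CellTiter-Glo luminescence (ATP) after 48 h compound exposure, 37C/5% CO2; 500 cells/well; MIPE 4.0 approved/investigational drugs pinned in; DMSO = 100%, media only = 0% viability.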
Background: ATP-based viability assays read luminescence as a measure of living cells.
`CS(=O)(=O)N(Cc1ccco1)CC(O)Cn1c2ccccc2c2ccccc21` (stereo not drawn): the Potency was 20.9 µM (active).
Regarding `O=C(OCC#CCSc1nnc(-c2cccc3ccccc23)o1)c1cc2ccccc2s1`, the Potency is 16.6 µM (active).
For `COCCOc1nc(-c2ccc(Cl)c(Cl)c2)n(-c2ccc(NC(=O)CCl)cc2)n1` the value was 16.6 µM (active); for `C[C@H](NC(=O)c1sccc1OCc1ccc(Cl)cc1)c1ccccc1`, 18.7 µM (active); for `COc1ccc2c(Oc3ccc(NC(=O)c4c(C)n(CC(C)(C)O)n(-c5ccccc5)c4=O)cc3F)ccnc2c1`, 33.2 µM (active).
For the compound `NC(=O)c1cccc(-c2cc(Nc3ccc(OC(F)(F)F)cc3)ncn2)c1`, the Potency is 23.5 µM (active).
For `CC1(C)CCC(CN2CCN(c3ccc(C(=O)NS(=O)(=O)c4ccc(NCC5CCOCC5)c([N+](=O)[O-])c4)c(Oc4cnc5[nH]ccc5c4)c3)CC2)=C(c2ccc(Cl)cc2)C1` the value was 0.0526 µM (active); for `O=C(Nc1cccc(Br)c1)c1cccc(S(=O)(=O)N2CCCCCC2)c1`, 20.9 µM (active); for `Nc1ncnc2c1ncn2[C@@H]1O[C@@H](CO)[C@H](O)[C@H]1O`, “inactive”.
With `CNC(=O)c1ccccc1Sc1ccc2c(C=Cc3ccccn3)n[nH]c2c1`, the Potency was 16.6 µM (active).
For `O=C(Nc1cc(Cl)cc2c1[nH]c1cnccc12)c1cccnc1` the value was 18.7 µM (active).
For `O=C1NC(=O)C(=Cc2ccc3nccnc3c2)S1` the value was 8.12 µM (active); for `CC(C)C(=O)Oc1ccc(CO)cc1[C@H](CCN(C(C)C)C(C)C)c1ccccc1`, 14.8 µM (active).
For the compound `CCCCCNC(=O)N1CCC(CN(Cc2ccc(Cl)cc2)Cc2ccc([N+](=O)[O-])s2)C1` (stereo not drawn), the Potency is 23.5 µM (active).
As to `Cc1ccccc1C(C(=O)NC1CCCCC1)N(C(=O)Cn1ccnc1C)c1cccc(F)c1` (stereo not drawn), the Potency is 8.33 µM (active).
As to `O=c1cc(CN2CCOCC2)occ1OCCCCCSc1ccnc2cc(C(F)(F)F)ccc12`, the Potency is 5.9 µM (active).
As to `NC1CCC(Nc2nc(Nc3ccc(C(=O)N4CCCCC4)cc3)c3ncn(-c4cccc(F)c4)c3n2)CC1` (stereo not drawn), the Potency entry is “inactive”.
The value for `O=C(N[C@@H](c1ccccc1)[C@@H]1CCCCN1)c1cccc(C(F)(F)F)c1Cl` was 7.43 µM (active); that for `COc1cccc2c1CCCC2CCCN1CCN(C2CCCCC2)CC1` (stereo not drawn) was 23.5 µM (active); that for `CC[C@H]1OC(=O)[C@H](C)[C@@H](O[C@H]2C[C@@](C)(OC)[C@@H](O)[C@H](C)O2)[C@H](C)[C@@H](O[C@@H]2O[C@H](C)C[C@H](N(C)C)[C@@H]2O)[C@](C)(O)C[C@@H](C)CN(C)[C@H](C)[C@@H](O)[C@]1(C)O` was “inactive”.
For `Cc1cc(OCCCc2c(C(=O)O)n(Cc3cccnc3)c3c(-c4c(COc5ccc(N6CCN([S+](C)(=O)[O-])CC6)cc5)nn(C)c4C)cccc23)cc(C)c1Cl` the value was 26.4 µM (active); for `CN[C@@H](C)C(=O)N[C@H]1CN(C(=O)CC(C)C)CC[C@H]2CC[C@@H](C(=O)NC(c3ccccc3)c3ccccc3)N2C1=O`, 26.4 µM (active); for `COc1cc(N2CCC(N3CCN(C)CC3)CC2)ccc1Nc1ncnc(Nc2ccccc2S(=O)(=O)C(C)C)n1`, 23.5 µM (active).
Turning to `Cc1ccc(F)c(NC(=O)Nc2ccc(-c3cccc4[nH]nc(N)c34)cc2)c1`, the Potency was 26.4 µM (active).
On to `COc1cc2c(cc1OC)CN(CCc1ccc(NC(=O)c3cc(OC)c(OC)cc3NC(=O)c3cnc4ccccc4c3)cc1)CC2`, for which the Potency is 10.5 µM (active).
For `CC(C)C(=O)Nc1ncc(-c2cc(C(F)F)nn2-c2c(Cl)cccc2Cl)s1` the value was 26.4 µM (active); for `CC(C)(C)COc1ccc(-n2cc(C(=O)O)cn2)cc1C#N`, “inactive”.
For `C[C@]12CCC3c4ccc(O)cc4CCC3C1CCC2=O` (stereo partly drawn) the value was 20.9 µM (active); for `N#CC1(c2ccc(NC(=O)c3cccnc3NCc3ccncc3)cc2)CCCC1`, 23.5 µM (active); for `CCOC1OC(=O)C[C@H]1NC(=O)[C@@H]1CCCN1C(=O)[C@@H](NC(=O)c1ccc(N)c(Cl)c1)C(C)(C)C` (stereo partly drawn), “inactive”.
For the compound `NS(=O)(=O)c1ccc(NC2=CC(=O)c3ccccc3C2=O)cc1`, the Potency result was “inactive”.
As for `Cc1c(O)cccc1C(=O)N[C@@H](CSc1ccccc1)[C@H](O)CN1C[C@H]2CCCC[C@@H]2C[C@@H]1C(=O)NC(C)(C)C`, the Potency was 20.9 µM (active).
`CC(=O)O[C@]1(C(C)=O)CC[C@@H]2[C@@H]3C[C@H](C)C4=CC(=O)CC[C@]4(C)[C@H]3CC[C@@]21C`: the Potency was 16.6 µM (active).
